Screens as filed in PubChem BioAssay.
Only some compounds are listed: those with a hit (about 21% of all), similar ones and a draw of the others.
ELG1 DNA repair = blocks ELG1-dependent DNA repair in HEK293T cells; Potency, µM (series often up to 46.1 µM), inactives show at the highest dose activity change, negative = inhibition, hits mostly inhibitors; HEK293T ELG1-luciferase reporter, luminescence, 16 h; DNA damage induced by 5-fluorouridine; AID 504467; 330,000 compounds, 2.3% hits; further: potency means the concentration at half of the fitted maximal effect; nearly all actives have a fitted effect of over 55% in size
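Cells (2,000 per well) received 5-fluorouridine plus test compound or DMSO and were incubated 16 hr at 37 °C, 5% CO2. Luciferase activity was read by luminescence 30 min after ONE-Glo addition; signal suppression marked inhibition of damage-induced ELG1 function.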
TDP1 cell noCPT = qHTS for Inhibitors of human tyrosyl-DNA phosphodiesterase 1 (TDP1): qHTS in cells in absence of CPT. DT40 Tdp1-/- hTDP1 cells, no CPT, ATP luminescence, 48 h. Potency, µM (doses to about 46.2 µM), for the others: top-dose activity change, negative = growth inhibition, actives largely listed as inhibitors. 420,000 compounds, 15% hits. AID 686978, 2013; further: potency means the concentration at half of the fitted maximal effect; nearly all actives have a fitted effect of over 55% in size
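DT40 Tdp1-/-;hTDP1 cells, no CPT (DMSO vehicle only), 400 cells/well; compounds pin-transferred; ≥48 hr, 37 °C; CellTiter-Glo 30 min RT dark, luminescence read.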
RORg inh = ROR gamma (mouse) transcription inhibition; Drosophila S2 Gal4-RORgamma UAS-luciferase reporter, 20 h; Potency, µM (doses to about 53.6 µM), for the others: at the top dose activity change, negative = inhibition, actives largely listed as inhibitors; 310,000 compounds, 5.4% hits; P51450; further: potency means the concentration at half of the fitted maximal effect; nearly all actives have a fitted effect of over 60% in size
Target sequence (P51450 whole entry, looked up, the tested form may be a part): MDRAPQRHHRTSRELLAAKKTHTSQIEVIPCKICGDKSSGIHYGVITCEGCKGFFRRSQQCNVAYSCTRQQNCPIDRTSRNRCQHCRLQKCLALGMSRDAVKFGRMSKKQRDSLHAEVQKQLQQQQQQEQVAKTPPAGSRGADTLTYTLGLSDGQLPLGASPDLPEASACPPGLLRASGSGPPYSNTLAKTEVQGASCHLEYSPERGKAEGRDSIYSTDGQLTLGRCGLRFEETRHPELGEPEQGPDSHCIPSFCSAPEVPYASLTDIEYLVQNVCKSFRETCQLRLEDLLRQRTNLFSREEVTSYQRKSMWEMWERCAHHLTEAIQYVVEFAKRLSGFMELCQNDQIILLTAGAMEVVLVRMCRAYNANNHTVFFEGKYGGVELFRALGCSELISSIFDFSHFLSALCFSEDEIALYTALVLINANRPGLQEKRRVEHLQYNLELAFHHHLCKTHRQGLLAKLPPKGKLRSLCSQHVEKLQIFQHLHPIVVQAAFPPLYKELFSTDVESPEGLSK
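Schneider cells (Drosophila), stable Gal4 DBD–ROR gamma + UAS-luc; 1 hr cmpd preincubation; Cu2+ induction 700 uM final; 20 hr ambient; luminescence.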
DT40 TDP1 CPT = growth inhibition of DT40 Tdp1-/-;hTDP1 cells with camptothecin (screen for TDP1 inhibitors) | Potency, µM (top dose mostly 46.2 µM), inactives show top-dose activity change, negative = growth inhibition, most hits filed as inhibitors | 420,000 compounds, 12% hits | chicken DT40 Tdp1-/-;hTDP1 cells + 20 nM CPT, ATP luminescence, 48 h | AID 686979; further: potency means the concentration at half of the fitted maximal effect; nearly all actives have a fitted effect of over 55% in size
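Cell growth measured by CellTiter-Glo luminescence after a minimum 48 h, 37 C compound exposure with 20 nM CPT in Tdp1-knockout DT40 cells stably expressing hTDP1, seeded 400/well; qHTS titration format.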
Gal4-VP16 FLuc = inhibits Gal4-VP16 luciferase reporter, ROR gamma counter-screen; Drosophila S2 Gal4-VP16 UAS-luciferase, luminescence, 20 h; Potency, µM (top dose mostly 53.6 µM), for inactives: at the top dose activity, negative = inhibition, hits mostly inhibitors; 310,000 compounds, 3.5% hits;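 further: Gal4-VP16 expression switched on by copper sulfate through the metallothionein promoter; potency means the concentration at half of the fitted maximal effect; nearly all actives have a fitted effect of over 50% in size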
IL-1B inflam inh = blocks inflammasome-driven IL-1 beta release; AID 743279; 360,000 compounds, 4.7% hits; THP-1 LPS/ATP IL-1B secretion, AlphaLISA, 16 h; hits give low values; activity change, % at 57.5 µM; in the data active means activity change below about -50%; inconclusive means mostly about -30% to -49%
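Secreted IL-1B measured by AlphaLISA bead assay after 16 h compound exposure of THP-1 cells; compounds (final up to 57.5 uM) added 1 h before LPS (250 ng/mL) and ATP (1.25 mM) stimulation; lower signal means less secretion.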
* marks the source's active call; other numbers are inactive results; [ ] = remark or other dose. Unless noted, the call rests on the fitted dose curve; in most records, active means well fitted curve in the direction sought with a large enough effect; inconclusive means small, poorly fitted or top-dose-only effect, or another doubt; inactive means no such curve, though single readings can be large; an effect the other way counts as inactive or inconclusive. On the % scale 0 is the no-effect control and ±100 the full control effect.

Results for COc1ccc2c(CNCc3ccco3)c(C(=O)O)n(Cc3ccc(F)cc3Cl)c2c1 ?
TDP1 cell noCPT: 2.6µM*; DT40 TDP1 CPT: inconclusive

What do the screens show for `O=C(OCc1nnc(-c2ccc(Cl)cc2)o1)c1ccncc1`?
ELG1 DNA repair: 5%; TDP1 cell noCPT: 3%; RORg inh: 39%; DT40 TDP1 CPT: 0%; Gal4-VP16 FLuc: -4%; IL-1B inflam inh: -4

What do the screens show for `Cc1c(C(=O)Nc2ccc(F)cc2)c2ccccn2c1CCc1ccncc1`?
ELG1 DNA repair: -25%; TDP1 cell noCPT: inconclusive; RORg inh: 10%; DT40 TDP1 CPT: inconclusive; Gal4-VP16 FLuc: inconclusive; IL-1B inflam inh: -52*

Results for Cc1ccc2c(c1)-c1c(ssc1=S)C(C)(C)N2C(=O)c1ccco1 ?
ELG1 DNA repair: inconclusive; TDP1 cell noCPT: 16µM*; RORg inh: 23%; DT40 TDP1 CPT: inconclusive; Gal4-VP16 FLuc: -2%; IL-1B inflam inh: -57*

Results for O=C(NC(=S)N1CCN(C/C=C/c2ccccc2)CC1)c1cccnc1 ?
ELG1 DNA repair: inconclusive; TDP1 cell noCPT: 5%; RORg inh: 0.4µM*; DT40 TDP1 CPT: -2%; Gal4-VP16 FLuc: 0.89µM*; IL-1B inflam inh: 23

How did CC1(C)CC(=O)C=C(Nc2ccc([N+](=O)[O-])cc2)C1 do in these assays?
ELG1 DNA repair: 0%; TDP1 cell noCPT: -5%; RORg inh: 5%; DT40 TDP1 CPT: -19%; Gal4-VP16 FLuc: -7%; IL-1B inflam inh: 20

How did CC1=C(C)CC(C(=O)NNC(=O)c2csc(C)c2C)C(C(=O)O)C1 (stereo not drawn) do in these assays?
ELG1 DNA repair: 2%; TDP1 cell noCPT: -5%; RORg inh: -13%; DT40 TDP1 CPT: 8%; Gal4-VP16 FLuc: 18%; IL-1B inflam inh: -2

Results for c1ccc(-c2cc(-c3nn4c(-c5ccco5)nnc4s3)c3ccccc3n2)cc1 ?
ELG1 DNA repair: 21µM*; TDP1 cell noCPT: 4.5µM*; RORg inh: inconclusive; DT40 TDP1 CPT: 7.1µM*; Gal4-VP16 FLuc: inconclusive; IL-1B inflam inh: 19

How did O=C1[C@H](Cc2ccccc2)NCC=CC[C@H](c2ccc(Cl)cc2)N1Cc1ccccc1 do in these assays?
TDP1 cell noCPT: inconclusive; DT40 TDP1 CPT: inconclusive; IL-1B inflam inh: -52*

What do the screens show for `COCCNC(=O)C1(C)CCCN(Cc2sc(C)nc2C)C1` (stereo not drawn)?
TDP1 cell noCPT: 1%; DT40 TDP1 CPT: -3%; IL-1B inflam inh: 7

How did O=C1CC(C(=O)N2CCOc3ccc(CN4CCC(Oc5cccnc5)CC4)cc3C2)c2ccccc21 (stereo not drawn) do in these assays?
TDP1 cell noCPT: inconclusive; DT40 TDP1 CPT: -6%[9.04 µM]

How did Cc1ccc(S(=O)(=O)c2nc(S(=O)(=O)c3ccc(C)cc3)c(NC(C)C)s2)cc1 do in these assays?
TDP1 cell noCPT: inconclusive; DT40 TDP1 CPT: 16µM*

Results for Cc1cccc(C)c1OC(=O)CSc1nnc(-c2cccs2)o1 ?
TDP1 cell noCPT: 4%; DT40 TDP1 CPT: 0%

What do the screens show for `COCCc1ccc(OC2(C)CCN(Cc3cccc(OC)c3OC)C2)cc1` (stereo not drawn)?
TDP1 cell noCPT: -11%; DT40 TDP1 CPT: inconclusive; IL-1B inflam inh: 12

Results for CCCc1ccc(-c2cc(C(=O)NC3=NCCS3)c3ccccc3n2)cc1 ?
ELG1 DNA repair: inconclusive; TDP1 cell noCPT: inconclusive; RORg inh: 1.8µM*; DT40 TDP1 CPT: inconclusive; Gal4-VP16 FLuc: 1.6µM*; IL-1B inflam inh: -53*

What do the screens show for `COc1ccccc1Cc1nc2ccccc2nc1SCC(=O)N1CCN(c2ccccc2)CC1`?
TDP1 cell noCPT: 23µM*; DT40 TDP1 CPT: 21µM*

How did COC(=O)c1cc(OC)c(OC)cc1NC(=S)NC(=O)c1ccco1 do in these assays?
ELG1 DNA repair: 7%; TDP1 cell noCPT: 10µM*; RORg inh: 8.9µM*; DT40 TDP1 CPT: 21µM*; Gal4-VP16 FLuc: -24%; IL-1B inflam inh: 4

Results for CCCCOc1ccc(CNC(=O)CCCN2C(=O)CSc3c2c(C)nn3-c2ccccc2)cc1 ?
TDP1 cell noCPT: 13µM*; DT40 TDP1 CPT: 18µM*

Results for COC(=O)c1cc(C(=O)OCC(=O)c2ccc3c(c2)NC(=O)CO3)cc([N+](=O)[O-])c1 ?
ELG1 DNA repair: 6%; TDP1 cell noCPT: -1%; DT40 TDP1 CPT: -1%; IL-1B inflam inh: 9

How did Nc1[nH]c(C(=O)c2ccccc2)c(-c2ccccc2Br)c1C(=O)c1ccccc1 do in these assays?
TDP1 cell noCPT: inconclusive; DT40 TDP1 CPT: inconclusive; IL-1B inflam inh: 21

How did COc1cccc(C(C(=O)NC2CCCCC2)N(C(=O)Cc2cccs2)c2ccc(-n3cnnn3)c(OC)c2)c1 (stereo not drawn) do in these assays?
ELG1 DNA repair: -6%; TDP1 cell noCPT: inconclusive; RORg inh: 8%; DT40 TDP1 CPT: inconclusive; Gal4-VP16 FLuc: 4%; IL-1B inflam inh: -13

What do the screens show for `COc1ccc2c(c1)OC[C@H]1[C@H]2N2C(=O)c3cc(OC)ccc3NC(=O)[C@@]2(C)[C@H]1c1ccccc1`?
ELG1 DNA repair: inconclusive; TDP1 cell noCPT: inconclusive; DT40 TDP1 CPT: inconclusive; IL-1B inflam inh: 0

Results for Cc1ccc(N/N=C2\CCS(=O)(=O)c3sccc32)cc1 ?
ELG1 DNA repair: 0%; TDP1 cell noCPT: -29%; RORg inh: 2%; DT40 TDP1 CPT: -18%; Gal4-VP16 FLuc: 4%; IL-1B inflam inh: inconclusive

Results for Nc1nc2ncn(COCCO)c2c(=O)[nH]1 ?
TDP1 cell noCPT: -4%; DT40 TDP1 CPT: 18%
